# Screening results (PubChem)
# ALDH1A1 block: ALDH1A1 (human) enzyme inhibition. P00352. Purified ALDH1A1, NADH fluorescence, propionaldehyde substrate. Potency, µM (doses to about 75.3 µM), without a hit: at the top dose activity, negative = inhibition, most hits filed as inhibitors. hit rate 7.3% among 220,000. AID 1030; active = well fitted inhibition curve with a large enough effect, not every such curve was filed as active; inconclusive = small, poorly fitted or top-dose-only effect, or another doubt; inactive = no such curve, though single readings can be large or run the other way;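 also: potency is read from the fitted curve at half-maximal effect; plate controls were no enzyme wells and a reference inhibitor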
# aGal spleen mod: inhibitors or activators of human alpha-galactosidase in spleen homogenate; human spleen homogenate, 4MU-alpha-Gal fluorescence, 40 min; AID 2107; hit rate 0.008% among 240,000; Potency, µM (doses to about 80 µM), inactives show at the top dose activity change, negative = inhibition, hits mostly inhibitors;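 also: potency is read from the fitted curve at half-maximal effect; 0% = enzyme with vehicle and -100% = no enzyme basal signal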
#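 Fluorogenic readout (Ex 365/Em 440 nm) of 4-methylumbelliferone released from 1 mM 4-MU-alpha-galactoside by spleen homogenate, 40 min at 37C, pH 5.0. Data normalized to no-enzyme and enzyme controls; Hill-equation AC50 from compound titrations.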
# 12-hLO inh: blocks human 12-lipoxygenase activity; Potency, µM (titrated, usually from 57.1 µM), for inactives: top-dose activity change, negative = inhibition, most hits filed as inhibitors; purified 12-hLO, xylenol orange hydroperoxide absorbance; AID 1452; hit rate 0.12% among 150,000; also: potency is read from the fitted curve at half-maximal effect; nearly all actives have a fitted effect of over 55% in size
#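 Purified human 12hLO (150 nM final) was preincubated with compounds for 15 min at room temperature in 25 mM Hepes pH 7.0, 0.01% Triton X-100, then reacted with 40 uM arachidonic acid for 30 min. Hydroperoxide was detected with ferrous iron/xylenol orange.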
# GLA inh pH 4.5: inhibitors of human alpha-galactosidase A at pH 4.5 | P06280 | purified enzyme, 4-MU-alpha-Gal fluorescence, pH 4.5 | activity change, negative = inhibition, % at 105 µM | 230,000 tested, under 10 active | AID 1467;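 also: 0% = full activity with enzyme and -100% = basal without enzyme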
# Target sequence (P06280 whole entry, looked up): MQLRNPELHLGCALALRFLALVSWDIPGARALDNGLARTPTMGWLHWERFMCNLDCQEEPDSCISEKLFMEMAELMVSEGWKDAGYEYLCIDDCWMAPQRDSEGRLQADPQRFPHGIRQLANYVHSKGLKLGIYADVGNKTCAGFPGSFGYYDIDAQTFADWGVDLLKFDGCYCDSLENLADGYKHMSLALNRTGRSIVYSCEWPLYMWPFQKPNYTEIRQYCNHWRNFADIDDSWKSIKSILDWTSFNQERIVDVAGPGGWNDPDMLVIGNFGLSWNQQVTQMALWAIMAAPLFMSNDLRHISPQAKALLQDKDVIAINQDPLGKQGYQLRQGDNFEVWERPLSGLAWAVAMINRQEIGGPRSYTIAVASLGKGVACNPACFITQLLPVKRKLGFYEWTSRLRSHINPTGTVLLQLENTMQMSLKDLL
# PNC inhibitor: blocks assembly of the perinucleolar compartment; PC3M PTB-GFP, PNC prevalence imaging, 16 h; stronger effect = lower value; AID 2417; activity change (PNC), negative = inhibition, % at 10 µM; hit rate 3.1% among 140,000;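 active = readout at or below -70, meaning at least 70% loss of cells showing the perinucleolar compartment, a nuclear body marking cancer cells; inconclusive = readout between -30 and a set limit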;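 also: plate controls were DMSO wells for no effect and camptothecin positive control wells for full effect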
#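 Read-out is percentage of cells bearing a perinucleolar compartment, from automated 20x imaging of fixed, Hoechst-stained PC3M PTB-GFP cells. Cells were seeded 4 h, then exposed 16 h to compound (23 nl of library stock) in duplicate plates.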
# HPGD inh: blocks human HPGD enzyme activity | P15428 | purified HPGD, NADH fluorescence kinetic, PGE2 substrate | Potency, µM, inactives show at the highest dose activity change, negative = inhibition, usual class: inhibitors | hit rate 4.3% among 150,000 | AID 894; active = well fitted inhibition curve with a large enough effect, not every such curve was filed as active; inconclusive = small, poorly fitted or top-dose-only effect, or another doubt; inactive = no such curve, though single readings can be large or run the other way; also: potency is read from the fitted curve at half-maximal effect
#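 NADH formation kinetics: reaction with 30 uM PGE2 and 1 mM NAD+ (final), 20 nM enzyme, Tris-HCl pH 8 with Tween 20, after 15 min compound preincubation at room temperature. Fluorescence change, last versus first of five reads.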
# The depositor's hits bear a star; u = inconclusive; x = no result shown; [ ] = dose if it differs, or a comment. Rows were chosen to be rich in hits. Some 10% of all compounds tested hit in one or more screens of this group. Unless noted, calls follow the shape of the dose curve; as a rule, active = well fitted curve in the direction sought with a large enough effect; inconclusive = small, poorly fitted or top-dose-only effect, or another doubt; inactive = no such curve, though single readings can be large; an effect the other way counts as inactive or inconclusive. Unless noted, % is scaled to controls: 0 for no effect and ±100 for the full control effect.
SMILES,ALDH1A1 block,aGal spleen mod,12-hLO inh,GLA inh pH 4.5,PNC inhibitor,HPGD inh
COCCN1CCN(Cc2nc(Cc3ccc(OC)c(OC)c3)no2)CC1,0.5%,-0.6%,x,6.4,x,x
CCn1c2ccccc2c2cc(CN3CCN(Cc4cc(OC)ccc4O)CC3)ccc21,35.5µM*,1.3%,x,-8.7,x,x
NC(=O)C1CCN(CC(=O)N2N=CCC2c2ccccc2)CC1 (stereo not drawn),-0.8%,5.5%,x,1.8,x,x
Cc1ccc2nc(NC(=O)Cc3cccs3)sc2c1,7.94µM*,6.4%,0.8%,-1.8,50.5,-21.3%
CS(=O)(=O)Nc1cccc(-c2nc(NCc3ccccc3)c3ccccc3n2)c1,25.1µM*,-5.9%,x,x,x,x
O=C(NC1CCCCCCC1)C1c2ccccc2C(=O)N1Cc1cccs1 (stereo not drawn),-0.2%,-2.9%,-0.2%,4.1,24.3,-0.8%
Cc1ccccc1NS(=O)(=O)c1cc(S(C)(=O)=O)ccc1Cl,20µM*,-9.6%,-1.2%,5.2,16.5,-1.6%
Fc1ccccc1CSc1nnc(-c2cccs2)o1,-1.7%,3.9%,-4.5%,3.8,-18.0,28.2µM*
O=C(CCC(=O)Nc1ccccc1)N/N=C/c1ccncc1,-8.6%,12.5%,-9.2%,-12.0,-9.3,22.4µM*
Cn1cc(-c2nc3cncnc3n(C3CC3)c2=O)c2ccccc21,14.9%,9.9%,x,x,x,x
COc1ccc(N2C(=O)C(Cl)=C(Nc3ccccc3OC)C2=O)cc1,-1.8%,3.8%,-2.1%,-5.4,u,-26.3%
CC1CCC(C(=O)NC(C(=O)N2CCN(c3ccccn3)CC2)C(C)C)CC1 (stereo not drawn),5.2%,2.7%,1.9%,-11.2,-114.3*,-24.1%
O=Cc1cn(-c2ccc(F)cc2)c2ccccc12,2µM*,5.7%,-2.4%,1.1,33.6,-10.8%
c1ccc(C2Oc3ccccc3C3CC(c4cccs4)=NN32)cc1 (stereo not drawn),12.6µM*,-7.4%,-13.3%,-0.6,-20.4,u
CN1CCN(c2nc(-c3ccc4c(c3)OCO4)nc3ccccc23)CC1,u,-13.4%,x,x,x,x
C=CCOC(=O)N[C@H](/C(C(=O)OC)=C(\C)NCc1ccccc1)c1ccc(C)cc1,-1.7%,-2.3%,x,-5.8,x,-12.9%
CC(=O)Nc1ccc(NC(=O)C(Cc2ccccc2)NC(=O)C2CCCCC2)cc1 (stereo not drawn),-1.8%,-3.3%,2.3%,5.0,-119.3*,-2.0%
O=C(NC1CCCCCC1)c1ccc2c(=O)n3c(nc2c1)CCCCC3,10µM*,6.0%,-5.9%,2.8,u,-16.0%
Cc1cc(C)c2c(C)c(C(=O)NCc3ccncc3)oc2c1,1.2%,1.5%,5.4%,-2.0,-100.0*,-24.1%
CCc1c(C#N)c(N)nc(SCC(=O)OCc2ccccc2)c1C#N,-11.1%,13.2%,0.7%,0.4,-22.6,u
NC(N)=N[C@H](CCC(=O)O)C(=O)O,x,x,-2.4%,x,x,x
COc1ccc(C(=O)CCC(=O)Nc2cccc(Cl)c2)cc1,11.2%,4.1%,x,-13.3,x,x
Cc1ccc(CN2C(=O)/C(=C\c3ccc(C(=O)NCc4cccnc4)cc3)Oc3ccccc32)cc1,u,-0.1%,2.4%,11.5,u,u
COc1ccc(C(=O)NC(=S)NCC2CCCO2)cc1 (stereo not drawn),u,1.5%,-8.5%,-1.1,40.4,1.0%
CC(=O)N(C)c1ccc(NC(=O)c2ccc([N+](=O)[O-])cc2Cl)cc1,-2.1%,-1.9%,-3.3%,-3.8,32.9,-5.4%
O=C(NC(=O)N1CCN(c2ccc(F)cc2)CC1)c1ccccc1,-1.4%,13.0%,-5.5%,7.7,u,-3.4%
CCOc1cc(/C=N/NC(=O)c2cc(-c3cccnc3)nc3ccccc23)ccc1O,3.7%,-5.9%,x,2.7,x,x
